Experimental findings from paper PMC7862700, “An all-to-all approach to the identification of sequence-specific readers for epigenetic DNA modifications on cytosine” are described below.

Test in all cases: DAPPL (digital affinity profiling via proximity ligation, sequencing); 10 mM Tris-HCl pH 7.5, 50 mM NaCl, 1 mM DTT, 4% glycerol, room temperature, 30 min; GST-TFs on glutathione beads, 16-mer random dsDNA library, 0.1% formaldehyde crosslink after washing; high values mean tight binding
Holding throughout (details): protein: recombinant; tags: N-terminal GST; dsDNA, one strand shown

One experiment has as its target T1, FLI1 (Homo sapiens, UniProt Q01543 1-452).
T1 sequence: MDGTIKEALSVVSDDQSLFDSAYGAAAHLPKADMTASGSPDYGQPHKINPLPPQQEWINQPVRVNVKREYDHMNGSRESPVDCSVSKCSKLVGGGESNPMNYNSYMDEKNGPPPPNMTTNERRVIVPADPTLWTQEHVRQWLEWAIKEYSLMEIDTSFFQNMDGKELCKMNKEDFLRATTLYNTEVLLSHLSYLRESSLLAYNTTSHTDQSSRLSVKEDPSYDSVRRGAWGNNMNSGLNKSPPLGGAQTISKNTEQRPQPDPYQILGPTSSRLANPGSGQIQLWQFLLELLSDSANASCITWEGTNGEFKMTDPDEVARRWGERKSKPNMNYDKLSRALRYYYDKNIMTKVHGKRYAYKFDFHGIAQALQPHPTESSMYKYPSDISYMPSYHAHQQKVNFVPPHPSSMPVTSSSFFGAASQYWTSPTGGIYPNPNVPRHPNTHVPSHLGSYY
In outline: (§1)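 Each value of binding signal is a hexamer's read frequency for a factor divided by the same hexamer's frequency in the tag-only sample. Barcoded, bead-captured GST fusions of human transcription factors made in yeast were pooled with that sample and incubated with 200 nmole of a random double-stranded 16-mer DNA library in Tris/NaCl/DTT/glycerol buffer at room temperature for 30 min. Washing, 0.1% formaldehyde crosslinking, proximity ligation, PCR and Illumina NextSeq500 sequencing followed.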

Another experiment addresses ELF1 (Homo sapiens, UniProt P32519 1-619). In outline: as §1
For a further experiment, the target named is T2, EHF (Homo sapiens, UniProt Q9NZC4 1-300).
T2 sequence: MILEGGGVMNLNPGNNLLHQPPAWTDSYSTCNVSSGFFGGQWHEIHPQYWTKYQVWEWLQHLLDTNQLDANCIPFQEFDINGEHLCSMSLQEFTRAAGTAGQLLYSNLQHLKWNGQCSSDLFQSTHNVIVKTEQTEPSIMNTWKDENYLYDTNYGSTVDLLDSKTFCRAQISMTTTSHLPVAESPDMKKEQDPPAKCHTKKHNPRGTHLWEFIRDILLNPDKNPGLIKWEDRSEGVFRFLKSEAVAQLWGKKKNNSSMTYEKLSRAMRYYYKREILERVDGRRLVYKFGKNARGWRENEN
A digest of the protocol:
as §1

A further experiment has as its target T3, ELK3 (Homo sapiens, UniProt P41970 1-407).
T3 sequence: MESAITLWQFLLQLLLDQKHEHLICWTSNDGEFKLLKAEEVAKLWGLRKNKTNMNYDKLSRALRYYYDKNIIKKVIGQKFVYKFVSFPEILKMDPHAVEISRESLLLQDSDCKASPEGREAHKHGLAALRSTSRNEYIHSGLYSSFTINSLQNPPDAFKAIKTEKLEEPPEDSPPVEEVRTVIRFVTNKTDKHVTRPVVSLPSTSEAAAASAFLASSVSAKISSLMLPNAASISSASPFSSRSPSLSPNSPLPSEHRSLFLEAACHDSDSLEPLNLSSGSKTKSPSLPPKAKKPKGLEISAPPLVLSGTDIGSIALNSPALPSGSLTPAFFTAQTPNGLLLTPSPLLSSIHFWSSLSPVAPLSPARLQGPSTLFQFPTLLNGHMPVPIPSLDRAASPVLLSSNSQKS
In outline: as §1

Another experiment addresses T4, SPIC (Homo sapiens, UniProt Q8N5J4 1-248).
T4 sequence: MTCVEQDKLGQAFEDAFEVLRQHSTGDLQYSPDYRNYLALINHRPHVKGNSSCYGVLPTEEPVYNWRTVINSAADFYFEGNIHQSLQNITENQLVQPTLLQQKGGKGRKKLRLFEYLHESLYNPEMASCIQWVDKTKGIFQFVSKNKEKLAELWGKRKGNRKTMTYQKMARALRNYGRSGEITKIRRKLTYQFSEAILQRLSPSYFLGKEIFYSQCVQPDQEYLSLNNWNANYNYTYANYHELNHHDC
In outline:
as §1

In another experiment the target is ELF4 (Homo sapiens, UniProt Q99607 1-663). A digest of the protocol: as §1
Sequence of ELF4 (Q99607 whole entry): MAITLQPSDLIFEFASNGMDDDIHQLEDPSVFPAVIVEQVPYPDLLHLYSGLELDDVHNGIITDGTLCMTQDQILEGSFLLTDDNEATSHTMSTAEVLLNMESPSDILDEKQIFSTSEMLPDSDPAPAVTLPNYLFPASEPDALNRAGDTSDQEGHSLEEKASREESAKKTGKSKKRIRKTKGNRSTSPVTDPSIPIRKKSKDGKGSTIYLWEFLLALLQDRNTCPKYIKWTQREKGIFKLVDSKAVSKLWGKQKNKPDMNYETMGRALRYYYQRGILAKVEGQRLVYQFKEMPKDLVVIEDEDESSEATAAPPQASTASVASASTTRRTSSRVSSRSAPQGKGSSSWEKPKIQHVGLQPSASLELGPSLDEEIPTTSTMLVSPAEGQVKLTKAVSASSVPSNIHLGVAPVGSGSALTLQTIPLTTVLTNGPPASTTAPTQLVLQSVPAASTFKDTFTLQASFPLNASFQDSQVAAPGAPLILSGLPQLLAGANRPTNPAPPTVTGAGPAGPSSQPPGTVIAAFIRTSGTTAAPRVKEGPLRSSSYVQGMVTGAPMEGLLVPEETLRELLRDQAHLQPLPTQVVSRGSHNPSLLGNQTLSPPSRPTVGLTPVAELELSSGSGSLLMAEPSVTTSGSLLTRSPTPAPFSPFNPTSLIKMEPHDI
For the next experiment, the target named is T5, ETV2 (Homo sapiens, UniProt O00321 1-342).
T5 sequence: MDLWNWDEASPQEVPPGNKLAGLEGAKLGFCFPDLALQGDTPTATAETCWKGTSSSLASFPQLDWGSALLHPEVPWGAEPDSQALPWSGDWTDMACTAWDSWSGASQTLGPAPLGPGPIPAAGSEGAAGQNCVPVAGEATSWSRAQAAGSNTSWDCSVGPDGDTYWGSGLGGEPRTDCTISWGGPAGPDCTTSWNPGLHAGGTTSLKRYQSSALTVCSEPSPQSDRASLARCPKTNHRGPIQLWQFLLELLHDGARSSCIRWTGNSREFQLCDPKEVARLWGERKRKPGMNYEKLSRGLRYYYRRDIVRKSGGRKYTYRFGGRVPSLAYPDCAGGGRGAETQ
A digest of the protocol: as §1

The next experiment deals with T6, ELF3 (Homo sapiens, UniProt P78545 1-371).
T6 sequence: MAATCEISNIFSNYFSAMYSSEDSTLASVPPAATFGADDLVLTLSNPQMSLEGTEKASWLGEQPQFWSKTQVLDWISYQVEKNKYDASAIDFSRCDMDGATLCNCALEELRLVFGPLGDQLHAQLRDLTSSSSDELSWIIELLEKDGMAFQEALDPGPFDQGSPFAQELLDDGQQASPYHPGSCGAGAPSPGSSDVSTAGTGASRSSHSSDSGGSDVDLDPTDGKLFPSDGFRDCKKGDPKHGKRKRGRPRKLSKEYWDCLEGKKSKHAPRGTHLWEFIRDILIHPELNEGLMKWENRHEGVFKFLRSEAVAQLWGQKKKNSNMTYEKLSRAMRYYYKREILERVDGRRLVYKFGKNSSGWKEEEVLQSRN
A digest of the protocol:
as §1

Another experiment addresses ETV1 (Homo sapiens, UniProt P50549 1-477). A digest of the protocol:
as §1

For another experiment, the target named is T7, ERF (Homo sapiens, UniProt P50548 1-548).
T7 sequence: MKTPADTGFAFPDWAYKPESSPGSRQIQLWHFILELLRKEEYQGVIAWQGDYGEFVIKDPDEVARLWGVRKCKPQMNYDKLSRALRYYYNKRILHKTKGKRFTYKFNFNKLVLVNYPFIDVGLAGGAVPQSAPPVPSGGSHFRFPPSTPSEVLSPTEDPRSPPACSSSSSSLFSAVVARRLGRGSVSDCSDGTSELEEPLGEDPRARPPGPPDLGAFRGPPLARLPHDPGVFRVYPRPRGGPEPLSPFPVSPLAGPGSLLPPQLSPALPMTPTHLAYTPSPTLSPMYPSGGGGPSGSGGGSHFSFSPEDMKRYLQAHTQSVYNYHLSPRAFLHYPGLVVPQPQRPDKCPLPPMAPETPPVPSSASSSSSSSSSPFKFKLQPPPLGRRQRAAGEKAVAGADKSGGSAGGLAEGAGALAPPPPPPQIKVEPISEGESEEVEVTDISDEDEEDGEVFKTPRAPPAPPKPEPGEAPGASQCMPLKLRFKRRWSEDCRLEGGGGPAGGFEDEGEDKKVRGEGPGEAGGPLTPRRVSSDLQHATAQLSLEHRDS
In outline: as §1

For the next experiment, the target named is T8, ETV7 (Homo sapiens, UniProt Q9Y603 1-341).
T8 sequence: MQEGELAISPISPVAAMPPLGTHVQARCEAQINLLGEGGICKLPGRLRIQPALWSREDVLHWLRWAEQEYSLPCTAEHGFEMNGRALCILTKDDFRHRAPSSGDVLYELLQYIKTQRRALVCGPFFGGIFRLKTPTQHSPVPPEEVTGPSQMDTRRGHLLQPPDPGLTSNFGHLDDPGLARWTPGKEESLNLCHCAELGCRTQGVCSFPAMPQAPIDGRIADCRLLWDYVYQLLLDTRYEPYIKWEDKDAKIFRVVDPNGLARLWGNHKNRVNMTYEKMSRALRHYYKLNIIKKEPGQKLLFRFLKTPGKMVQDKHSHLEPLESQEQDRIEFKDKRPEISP
In outline:
as §1

In another experiment the target is T9, ETV3 (Homo sapiens, UniProt P41162-2 1-143).
T9 sequence: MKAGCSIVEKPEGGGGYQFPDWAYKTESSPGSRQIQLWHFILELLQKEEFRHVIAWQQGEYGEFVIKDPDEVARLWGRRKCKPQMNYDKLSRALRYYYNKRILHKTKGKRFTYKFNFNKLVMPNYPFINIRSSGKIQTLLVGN
In outline: as §1

Sequence of ELF1 (P32519 whole entry): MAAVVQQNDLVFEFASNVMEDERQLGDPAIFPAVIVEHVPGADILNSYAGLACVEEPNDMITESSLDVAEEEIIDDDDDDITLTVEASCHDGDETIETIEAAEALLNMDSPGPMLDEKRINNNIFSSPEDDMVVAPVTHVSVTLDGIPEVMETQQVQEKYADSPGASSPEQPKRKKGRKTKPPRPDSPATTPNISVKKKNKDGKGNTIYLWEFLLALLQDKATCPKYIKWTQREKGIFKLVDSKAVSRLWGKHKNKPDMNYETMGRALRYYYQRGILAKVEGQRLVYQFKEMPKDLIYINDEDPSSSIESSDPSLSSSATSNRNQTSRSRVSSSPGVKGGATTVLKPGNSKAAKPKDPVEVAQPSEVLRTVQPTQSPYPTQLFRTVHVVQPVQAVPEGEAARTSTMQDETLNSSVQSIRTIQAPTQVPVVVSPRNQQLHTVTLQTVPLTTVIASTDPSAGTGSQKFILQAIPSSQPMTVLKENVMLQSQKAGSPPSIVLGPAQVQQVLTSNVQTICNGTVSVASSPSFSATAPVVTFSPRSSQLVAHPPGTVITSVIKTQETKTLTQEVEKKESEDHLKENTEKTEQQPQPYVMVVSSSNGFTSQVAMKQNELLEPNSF
Sequence of ETV1 (P50549 whole entry): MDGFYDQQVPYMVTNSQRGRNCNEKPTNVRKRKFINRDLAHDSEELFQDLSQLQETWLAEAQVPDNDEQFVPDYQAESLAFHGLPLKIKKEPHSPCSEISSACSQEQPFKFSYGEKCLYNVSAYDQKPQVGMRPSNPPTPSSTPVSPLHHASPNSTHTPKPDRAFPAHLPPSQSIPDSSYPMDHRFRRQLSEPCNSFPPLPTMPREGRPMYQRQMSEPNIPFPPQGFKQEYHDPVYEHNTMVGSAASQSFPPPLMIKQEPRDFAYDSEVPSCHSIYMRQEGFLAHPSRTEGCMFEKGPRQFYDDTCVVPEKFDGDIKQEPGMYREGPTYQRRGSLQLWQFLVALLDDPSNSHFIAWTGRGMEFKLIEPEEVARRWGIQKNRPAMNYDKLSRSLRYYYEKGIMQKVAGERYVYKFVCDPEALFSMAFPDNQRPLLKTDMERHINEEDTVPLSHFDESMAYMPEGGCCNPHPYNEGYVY

Consider ACTCGG, for which the binding signal in the experiment with FLI1 is 1.07 fold enrichment (6-mer frequency, TF over GST control); with ELF1, 1.07 fold enrichment (6-mer frequency, TF over GST control); with EHF, 1.04 fold enrichment (6-mer frequency, TF over GST control); in the experiment with ELK3, 1.06 fold enrichment (6-mer frequency, TF over GST control); in the experiment with SPIC it was 1.08 fold enrichment (6-mer frequency, TF over GST control); with ELF4, 1.02 fold enrichment (6-mer frequency, TF over GST control). In addition, the binding signal is 1.03 fold enrichment (6-mer frequency, TF over GST control) with ETV2; 1.03 fold enrichment (6-mer frequency, TF over GST control) in the experiment with ELF3; 1.03 fold enrichment (6-mer frequency, TF over GST control) with ETV1; 1.04 fold enrichment (6-mer frequency, TF over GST control) with ERF; 1.06 fold enrichment (6-mer frequency, TF over GST control) in the experiment with ETV7; 1.04 fold enrichment (6-mer frequency, TF over GST control) in the experiment with ETV3.
